Test results as given in the supplement of paper PMC3334620.
In all, about 33,000 sequences were measured (“E-score (-0.5 to 0.5)”: median about -0.011, highest 2% from about 0.28 on). Only a selection was taken, and the highest values are over-represented in it overall.

The sequences below were run against T1, Gcr1 (UniProt P07261) (assay: PBM E-score (8-mer binding enrichment) (E-score (-0.5 to 0.5)); higher = stronger / more preferred TF binding). Settings: protein concentration: 100 nM; construct: GST-full length.
T1 sequence: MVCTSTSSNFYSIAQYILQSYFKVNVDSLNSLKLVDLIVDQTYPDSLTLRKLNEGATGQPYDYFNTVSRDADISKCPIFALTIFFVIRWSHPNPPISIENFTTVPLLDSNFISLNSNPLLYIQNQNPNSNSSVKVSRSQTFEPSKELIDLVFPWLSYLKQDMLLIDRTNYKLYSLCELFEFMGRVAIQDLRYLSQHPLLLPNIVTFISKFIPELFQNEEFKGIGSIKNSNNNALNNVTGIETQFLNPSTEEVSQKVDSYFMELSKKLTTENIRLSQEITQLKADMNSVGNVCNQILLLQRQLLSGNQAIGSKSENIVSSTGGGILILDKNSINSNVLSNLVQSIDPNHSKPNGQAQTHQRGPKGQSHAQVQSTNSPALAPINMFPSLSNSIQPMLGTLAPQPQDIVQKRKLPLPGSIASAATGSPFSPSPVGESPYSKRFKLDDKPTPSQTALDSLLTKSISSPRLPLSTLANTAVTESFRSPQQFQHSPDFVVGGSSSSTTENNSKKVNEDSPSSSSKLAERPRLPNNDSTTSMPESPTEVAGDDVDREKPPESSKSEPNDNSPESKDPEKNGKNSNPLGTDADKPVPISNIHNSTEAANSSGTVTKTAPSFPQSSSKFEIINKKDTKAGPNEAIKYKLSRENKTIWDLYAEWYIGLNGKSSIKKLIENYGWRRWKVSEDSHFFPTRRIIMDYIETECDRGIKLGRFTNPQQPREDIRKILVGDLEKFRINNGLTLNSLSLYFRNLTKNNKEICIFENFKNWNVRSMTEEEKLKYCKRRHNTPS
How it was run: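 Universal all-10-mer Agilent arrays, fresh or stripped once, were converted to double-stranded form by primer extension. GST-tagged yeast transcription factors from PURExpress in vitro transcription/translation, full-length or DNA-binding domain only, were applied at about 100-200 nM and detected with fluorescent anti-GST. After masliner normalisation, the Universal PBM Analysis Suite scored each ungapped eight-base word together with its reverse complement by E-score.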
For CCCTGTAG, the “PBM E-score” value was 0.107. CCACTAAA was tested, and the “PBM E-score” value was 0.314. With AGATGCTC the “PBM E-score” value was 0.0444. With CAGCATCC the “PBM E-score” value was 0.447. CGTATGAC was tested, and the “PBM E-score” value was 0.0685. For AGCAGCAA, the “PBM E-score” value was 0.0994. With CCTTCTCA the “PBM E-score” value was -0.156. For CCCTATAA, the “PBM E-score” value was 0.141. For AATGGACG, the “PBM E-score” value was 0.143. TCCCTCAA was tested, and the “PBM E-score” value was 0.00435. For CGAATGGC, the “PBM E-score” value was 0.137. For CAGATAAC, the “PBM E-score” value was -0.13. With CGTAGACG the “PBM E-score” value was -0.0412. In the case of AGGCGCCA, the “PBM E-score” value is reported as 0.268. CAAGAGCG was tested, and the “PBM E-score” value was 0.0229. In the case of ATTTCGGC, the “PBM E-score” value is reported as 0.141. In the case of AGTCGAGC, the “PBM E-score” value is reported as -0.0406. For TCCAAAGA, the “PBM E-score” value was 0.0425. With GACGCTGC the “PBM E-score” value was 0.332. In the case of CCACTTCC, the “PBM E-score” value is reported as 0.305. In the case of ATGAACAC, the “PBM E-score” value is reported as 0.0906. GGCTGCAA was tested, and the “PBM E-score” value was 0.128. In the case of TGAAAGCA, the “PBM E-score” value is reported as 0.00794. ATATATTA was tested, and the “PBM E-score” value was 0.0581. With CCCAAATC the “PBM E-score” value was 0.238. With AAACCAGA the “PBM E-score” value was 0.0613. With GCGCAGCC the “PBM E-score” value was 0.292. With CGGCATCC the “PBM E-score” value was 0.444. In the case of CCAAAATC, the “PBM E-score” value is reported as 0.136. ATGGAATG was tested, and the “PBM E-score” value was -0.00503. In the case of CCGTATAA, the “PBM E-score” value is reported as 0.195. For CAGGGTGC, the “PBM E-score” value was 0.234. With TTCGCCAA the “PBM E-score” value was 0.0203. In the case of ATCAGCCG, the “PBM E-score” value is reported as -0.264. With GAGCTAGC the “PBM E-score” value was -0.122. For AGGCCTAG, the “PBM E-score” value was -0.214. CGAATCTA was tested, and the “PBM E-score” value was 0.122. For CATCCTGA, the “PBM E-score” value was 0.292. For ACCGAATA, the “PBM E-score” value was -0.0481. With TCCACTAA the “PBM E-score” value was 0.418. For CCAGTTGA, the “PBM E-score” value was -0.0652. AGAGGATG was tested, and the “PBM E-score” value was 0.315. TACCTAAA was tested, and the “PBM E-score” value was 0.0795. With ATAGGAAA the “PBM E-score” value was -0.0777. TGGATAAA was tested, and the “PBM E-score” value was 0.11. GAGCTGCC was tested, and the “PBM E-score” value was 0.187. TTATGGAA was tested, and the “PBM E-score” value was 0.163. For AGCCATGC, the “PBM E-score” value was -0.346. With GGCTGCTA the “PBM E-score” value was 0.318. For AGACGCCG, the “PBM E-score” value was 0.421. For CCTGCCAC, the “PBM E-score” value was 0.0404. AAGAAGAG was tested, and the “PBM E-score” value was 0.237. For CGACCCCC, the “PBM E-score” value was -0.203. With ACACTATC the “PBM E-score” value was -0.0774. In the case of CGCGCCTA, the “PBM E-score” value is reported as 0.258. In the case of GCCGCAGC, the “PBM E-score” value is reported as 0.0591. For GCACCTGA, the “PBM E-score” value was 0.0656. ATCCAAAG was tested, and the “PBM E-score” value was 0.189. For GAAGTCAA, the “PBM E-score” value was 0.297. GACTTCCA was tested, and the “PBM E-score” value was 0.319. With TATTGGAA the “PBM E-score” value was 0.288. With CACGCAGA the “PBM E-score” value was -0.137. With AACCACTA the “PBM E-score” value was 0.241. ACTGAAAC was tested, and the “PBM E-score” value was 0.0485. For ACGAAGCA, the “PBM E-score” value was -0.12. For CGGGCGTC, the “PBM E-score” value was 0.307. In the case of GTCAGGAC, the “PBM E-score” value is reported as 0.00402. For CATCCAAC, the “PBM E-score” value was -0.0403. In the case of GGGCTCGA, the “PBM E-score” value is reported as -0.0878. ACATCCCA was tested, and the “PBM E-score” value was 0.0139. With ACGGCATC the “PBM E-score” value was 0.2. In the case of CTCTAAAC, the “PBM E-score” value is reported as 0.0413. In the case of CCAGGAAG, the “PBM E-score” value is reported as 0.166. In the case of GGCAGCAC, the “PBM E-score” value is reported as -0.0566. For CAAGCCCC, the “PBM E-score” value was -0.18. With GAGGTGCA the “PBM E-score” value was -0.125. With GGCAAACA the “PBM E-score” value was -0.14. In the case of AGGCGTCG, the “PBM E-score” value is reported as -0.0284. In the case of AGTGTCCA, the “PBM E-score” value is reported as 0.057. With ATTGCTAC the “PBM E-score” value was 0.11. With GAAGACGC the “PBM E-score” value was 0.304. With AGGTGCCC the “PBM E-score” value was 0.395. GACCCCCC was tested, and the “PBM E-score” value was -0.241. In the case of GTCCACTA, the “PBM E-score” value is reported as 0.334. With ACGGCTTC the “PBM E-score” value was 0.238. CACGGCCG was tested, and the “PBM E-score” value was -0.152. TATGAAAA was tested, and the “PBM E-score” value was 0.131.
